Entries with a potency or affinity are not part of this list. Records with an inconclusive call do not appear. Calls of active or inactive are those of the source.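 How the source made its calls: active means compound whose fitted half-maximal concentration stays within twice the top dose, with falling signal, in all three exposure times; inconclusive means mixed calls across exposure times, weak flat curves, or poor fits; inactive means inactive at every exposure time, including opposite-direction effects.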

This assay can be described thus: SR lymphoma cell viability over time, late-stage follow-up, mechanism study for HRAS target identification, CellTiter-Glo ATP luminescence, 8-48 h, dry powder (AID 720608).

As for `Cc1onc(C(=O)N2CCN(C(c3ccncc3)c3ccncc3)CC2)c1[N+](=O)[O-]`, the outcome was inactive.

These data come from PubChem BioAssay AID720608 (Broad Institute, 2013).
